Reference: PubChem BioAssay (EPA / NIEHS)
The source made the active and inactive calls. The calls were made as follows: active = hit-call score of the fitted dose curve at least 0.9, where 1 is the maximum; inactive = score below 0.9.

Test: ATG_TAL_CIS: Attagene CIS-FACTORIAL HepG2 Assay for human TAL Basal Promoter (AID 2282966)
Conditions: HepG2 Attagene cis-factorial TAL promoter reporter; actives raise or lower the signal
Experimental: ATG_CIS is a cell-based, multiplexed-readout assay that uses HepG2, a human liver cell line, with measurements taken at 24 hours after chemical dosing in a 24-well plate.ATG_TAL_CIS is one of 52 assay component(s) measured or calculated from the ATG_CIS assay. It is designed to make measurements of mRNA induction, a form of inducible reporter, as detected with fluorescence intensity signals by Reverse transcription polymerase chain reaction (RT-PCR) and Capillary electrophoresis technology.Data from the assay component ATG_TAL_CIS was analyzed into 1 assay endpoint. This assay endpoint, ATG_TAL_CIS, was analyzed with bidirectional fitting relative to DMSO as the negative control and baseline of activity. Using a type of inducible reporter, measures of mRNA for gain or loss-of-signal activity can be used to understand the background control at the transcription factor-level as they relate to the gene . Furthermore, this assay endpoint can be referred to as a secondary readout, because this assay has produced multiple assay endpoints where this one serves a background control function. To generalize the intended target to other relatable targets, this assay endpoint is annotated to the background measurement intended target family, where the subfamily is internal marker.
Human liver HepG2 cells are transiently transfected with multiple reporter transcription units (MRTUs) in 6-well plates using FuGene 6 reagent (Roche; 3 ml FuGene/1 mg DNA). The MRTU constructs are regulated by a cis-regulating element (promoter). […] A major difference between the CIS and TRANS system is that in CIS activities of endogenous TFs are measured, whereas the TRANS assay evaluates changes in activities of exogenous, chimeric NR-Gal4 proteins. […] At the end of 24 hour incubation, total RNA was isolated using TriZol reagent (Invitrogen). The isolated RNA is then reverse-transcribed using oligo(dT) primer and Mo-MLV reverse transcriptase (Invitrogen) with DNAse I (Ambion) treatment for 30 min. The one-tenth of the produced cDNA was amplified by PCR using Taq DNA polymerase (Invitrogen) and two reporter sequence-specific primers. The PCR products were fluorescently labeled by primer extension with 6-arboxyfluorescein (6-FAM) 5'-labeled reporter sequence-specific primer (2 min at 95 C, 20 s at 68 C and 10 min at 72 C) and these products were digested with 5U of HpaI (New England Biolabs) for 2h at 37 C. The fragments were purified using Qiaquick PCR columns (Qiagen), analyzed on an ABI 3130xL genetic analyzer (Applied Biosystems) with peak positions identified by using a set of X-rhodamine (ROX)-labeled MapMarker1000 molecular weight standards (BioVentures). The raw capillary electrophoresis data was processed using Attagraph software (Attagene).

Question: With `CCCCCCCCCCCCC` as the compound, how does the outcome read?
Answer: Its outcome is “inactive”.

Question: With `Oc1ccc(-c2ccccc2)c(Cl)c1` as the compound, how does the outcome read?
Answer: The outcome was “inactive”.

Question: Which outcome does the source give for `Nc1nc(N)nc(-c2ccccc2)n1` here?
Answer: Its outcome is “inactive”.

Question: With `C=C1C[C@H]2[C@@H]3C=C(C)C4=CC(=O)CC[C@]4(C)[C@H]3CC[C@]2(C)[C@@]1(OC(C)=O)C(C)=O` as the compound, how does the AC50 read?
Answer: Its AC50 is 52.8 µM (active).

Question: For `CC12CCC(CC1)C(C)(C)O2`, which outcome is on record?
Answer: Its outcome is “inactive”.

Question: With `CCOc1ccc(NC(N)=O)cc1` as the compound, how does the outcome read?
Answer: The outcome was “inactive”.

Question: Which outcome does the source give for `CCC(C)c1ccccc1` (stereo not given) here?
Answer: Its outcome is “inactive”.

Question: With `CC(=O)/C=C/C1C(C)=CCCC1(C)C` (stereo not given) as the compound, how does the outcome read?
Answer: The outcome was “inactive”.

Question: Which outcome does the source give for `COCC(=O)O` here?
Answer: Its outcome is “inactive”.

Question: With `Nc1ccc(O)c([N+](=O)[O-])c1` as the compound, how does the outcome read?
Answer: The outcome was “inactive”.

Question: For `COC(Cc1ccccc1)OC`, which outcome is on record?
Answer: The outcome was “inactive”.

Question: For `CC(C)=NNC(N)=S`, which outcome is on record?
Answer: The outcome was “inactive”.

Question: For `O=C(O)CCCC(=O)O`, which outcome is on record?
Answer: Its outcome is “inactive”.

Question: With `Cc1cc(C)c(C=O)c(C)c1` as the compound, how does the outcome read?
Answer: The outcome was “inactive”.

Question: Which outcome does the source give for `CC(C)c1cccc(C(C)C)c1N` here?
Answer: The outcome was “inactive”.

Question: With `COC(=O)c1ccccc1C` as the compound, how does the outcome read?
Answer: The outcome was “inactive”.

Question: For `CC1=CC(C)C(C=O)CC1` (stereo not given), which outcome is on record?
Answer: The outcome was “inactive”.

Question: For `CC(C)C(=O)OCCOc1ccccc1`, which outcome is on record?
Answer: The outcome was “inactive”.

Question: With `C=CCCCCCCCCO` as the compound, how does the outcome read?
Answer: Its outcome is “inactive”.

Question: Which outcome does the source give for `Nc1ccc(Cl)c(N)c1` here?
Answer: Its outcome is “inactive”.

Question: For `CCCc1ccc(O)c(OC)c1`, which outcome is on record?
Answer: The outcome was “inactive”.

Question: Which outcome does the source give for `CCC(=O)C1CC(C(C)C)CC=C1C` (stereo not given) here?
Answer: Its outcome is “inactive”.

Question: Which outcome does the source give for `CC(C)(O)Cc1ccccc1` here?
Answer: Its outcome is “inactive”.

Question: Which outcome does the source give for `c1ccc2c(c1)[nH]c1ccccc12` here?
Answer: Its outcome is “inactive”.

Question: With `[Cl][Eu]([Cl])[Cl]` as the compound, how does the outcome read?
Answer: The outcome was “inactive”.

Question: Which outcome does the source give for `Oc1ccccc1Cc1ccccc1O` here?
Answer: Its outcome is “inactive”.

Question: Which outcome does the source give for `O=C1CCCN1C1CCCCC1` here?
Answer: The outcome was “inactive”.

Question: With `CCOB(OCC)OCC` as the compound, how does the outcome read?
Answer: Its outcome is “inactive”.

Question: With `CCN(CC)c1cccc(C)c1` as the compound, how does the outcome read?
Answer: Its outcome is “inactive”.

Question: Which outcome does the source give for `CCC(C)(O)CCCC(C)C` (stereo not given) here?
Answer: The outcome was “inactive”.

Question: Which outcome does the source give for `c1ccc2sc(SSN3CCOCC3)nc2c1` here?
Answer: Its outcome is “inactive”.

Question: For `CCCCCCCCCCCC(C)=O`, which AC50 is on record?
Answer: Its AC50 is 178 µM (active).

Question: With `Oc1c(Cl)cc(Cl)c(Cl)c1Cl` as the compound, how does the outcome read?
Answer: Its outcome is “inactive”.

Question: With `C[N+](C)(C)CCCNS(=O)(=O)C(F)(F)C(F)(F)C(F)(F)C(F)(F)C(F)(F)C(F)(F)C(F)(F)C(F)(F)F` as the compound, how does the outcome read?
Answer: The outcome was “inactive”.

Question: For `O=C(O)C1CCC(C(=O)O)CC1` (stereo not given), which outcome is on record?
Answer: The outcome was “inactive”.

Question: With `CC1=CP(=O)(c2ccccc2)CC1` (stereo not given) as the compound, how does the outcome read?
Answer: Its outcome is “inactive”.

Question: For `O=C1CCCCCCCCCCCN1`, which outcome is on record?
Answer: Its outcome is “inactive”.

Question: With `CC(C)[N+](C)(CCOC(=O)C1c2ccccc2Oc2ccccc21)C(C)C` as the compound, how does the outcome read?
Answer: The outcome was “inactive”.

Question: For `Nc1ccc(C(=O)OCCCOC(=O)c2ccc(N)cc2)cc1`, which outcome is on record?
Answer: The outcome was “inactive”.

Question: For `O=C(OCCc1ccccc1)c1ccccc1`, which outcome is on record?
Answer: The outcome was “inactive”.
